Test results: the supplement of paper PMC8728848
Shown is part of a subset that was picked to be rich in the strongest signals.

Assays:
Test in all cases: glycan array binding signal (z-score within array); higher = stronger binding
Settings in all cases: glycan notation: IUPAC condensed, linker removed
[1] = molecular target: Fuc(a1-2)Gal(b1-3)GalNAc(b1-3)Gal(a1-4)Gal(b1-4)Glc
Summary of the method: (§1)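 Glycan array data were curated from 3228 arrays in the Consortium for Functional Glycomics database and kept only where the protein sequence was available. Glycan names were converted to IUPAC-condensed notation, and columns mapping to the same glycan were averaged. The binding signal is a within-array Z-score, averaged across arrays of the same protein sequence at different concentrations or buffers and across linkers. Negative Z-scores can be read as non-binding.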

[2] = molecular target: Fuc(a1-2)Gal(b1-4)GlcNAc(b1-2)Man(a1-3)[Fuc(a1-2)Gal(b1-4)GlcNAc(b1-2)Man(a1-6)]Man(b1-4)GlcNAc(b1-4)[Fuc(a1-6)]GlcNAc
Summary of the method: as §1

[3] = molecular target: Fuc(a1-2)Gal(b1-4)[Fuc(a1-3)]GlcNAc(b1-2)[Fuc(a1-2)Gal(b1-4)[Fuc(a1-3)]GlcNAc(b1-4)]Man(a1-3)[Fuc(a1-2)Gal(b1-4)[Fuc(a1-3)]GlcNAc(b1-2)Man(a1-6)]Man(b1-4)GlcNAc(b1-4)GlcNAc
Summary of the method: as §1

[4] = molecular target: Fuc(a1-2)Gal(b1-4)[Fuc(a1-3)]GlcNAc(b1-3)Gal(b1-4)[Fuc(a1-3)]GlcNAc
Summary of the method: as §1

[5] = molecular target: Fuc(a1-2)Gal6S(b1-4)Glc
Summary of the method: as §1

[6] = molecular target: Fuc(a1-2)[Gal(a1-3)]Gal(b1-4)GlcNAc(b1-6)GalNAc
Summary of the method: as §1

[7] = molecular target: Fuc(a1-2)[GalNAc(a1-3)]Gal(b1-3)GalNAc(a1-3)[Fuc(a1-2)]Gal(b1-4)GlcNAc
Summary of the method: as §1

[8] = molecular target: Gal(a1-4)Gal(b1-4)GlcNAc(b1-2)Man(a1-3)[Gal(a1-4)Gal(b1-4)GlcNAc(b1-2)Man(a1-6)]Man(b1-4)GlcNAc(b1-4)GlcNAc
Summary of the method: as §1

[9] = molecular target: Gal(b1-3)GlcNAc(b1-2)Man
Summary of the method: as §1

[10] = molecular target: Gal(b1-3)GlcNAc(b1-2)Man(a1-3)[GlcNAc(b1-4)][Gal(b1-3)GlcNAc(b1-2)Man(a1-6)]Man(b1-4)GlcNAc(b1-4)GlcNAc
Summary of the method: as §1

[11] = molecular target: Gal(b1-3)GlcNAc(b1-2)[Gal(b1-3)GlcNAc(b1-6)]Man(a1-6)[Gal(b1-3)GlcNAc(b1-2)Man(a1-3)]Man(b1-4)GlcNAc(b1-4)GlcNAc
Summary of the method: as §1

[12] = molecular target: Gal(b1-3)GlcNAc(b1-3)Gal(b1-4)Glc
Summary of the method: as §1

[13] = molecular target: Gal(b1-3)GlcNAc(b1-3)Gal(b1-4)GlcNAc
Summary of the method: as §1

[14] = molecular target: Gal(b1-3)[Fuc(a1-4)]GlcNAc
Summary of the method: as §1

[15] = molecular target: Gal(b1-4)GlcNAc(b1-2)Man(a1-3)[GlcNAc(b1-2)Man(a1-6)]Man(b1-4)GlcNAc(b1-4)GlcNAc
Summary of the method: as §1

[16] = molecular target: Gal(b1-4)GlcNAc(b1-2)Man(a1-3)[GlcNAc(b1-4)][Gal(b1-4)GlcNAc(b1-2)Man(a1-6)]Man(b1-4)GlcNAc(b1-4)GlcNAc
Summary of the method: as §1

[17] = molecular target: Gal(b1-4)GlcNAc(b1-2)Man(a1-3)[Man(a1-6)]Man(b1-4)GlcNAc(b1-4)GlcNAc
Summary of the method: as §1

[18] = molecular target: Gal(b1-4)GlcNAc(b1-2)[Gal(b1-4)GlcNAc(b1-4)]Man(a1-3)[Gal(b1-4)GlcNAc(b1-2)[Gal(b1-4)GlcNAc(b1-6)]Man(a1-6)]Man(b1-4)GlcNAc(b1-4)GlcNAc
Summary of the method: as §1

[19] = molecular target: Gal(b1-4)GlcNAc(b1-3)Gal(b1-4)GlcNAc(b1-2)[Gal(b1-4)GlcNAc(b1-3)Gal(b1-4)GlcNAc(b1-6)]Man(a1-6)[Gal(b1-4)GlcNAc(b1-3)Gal(b1-4)GlcNAc(b1-2)Man(a1-3)]Man(b1-4)GlcNAc(b1-4)GlcNAc
Summary of the method: as §1

[20] = molecular target: Gal(b1-4)GlcNAc(b1-3)Gal(b1-4)GlcNAc(b1-3)Gal(b1-4)GlcNAc(b1-3)Gal(b1-4)GlcNAc(b1-2)Man(a1-3)[Gal(b1-4)GlcNAc(b1-3)Gal(b1-4)GlcNAc(b1-3)Gal(b1-4)GlcNAc(b1-3)Gal(b1-4)GlcNAc(b1-2)Man(a1-6)]Man(b1-4)GlcNAc(b1-4)[Fuc(a1-6)]GlcNAc
Summary of the method: as §1

[21] = molecular target: Gal(b1-4)GlcNAc(b1-3)[GlcNAc(b1-6)]Gal(b1-4)GlcNAc
Summary of the method: as §1

[22] = molecular target: Gal3S(b1-3)GlcNAc
Summary of the method: as §1

[23] = molecular target: Gal3S(b1-4)[Fuc(a1-3)]Glc6S
Summary of the method: as §1

[24] = molecular target: GalNAc6S(b1-4)GlcNAc
Summary of the method: as §1

[25] = molecular target: GlcNAc(a1-4)Gal(b1-4)GlcNAc
Summary of the method: as §1

[26] = molecular target: GlcNAc(b1-3)Man
Summary of the method: as §1

[27] = molecular target: GlcNAc6S(b1-3)Gal(b1-4)GlcNAc
Summary of the method: as §1

[28] = molecular target: Man(a1-2)Man(a1-3)[Man(a1-2)Man(a1-6)]Man(a1-6)[Man(a1-2)Man(a1-2)Man(a1-3)]Man
Summary of the method: as §1

[29] = molecular target: Neu5Ac(a2-3)Gal(b1-3)GalNAc
Summary of the method: as §1

[30] = molecular target: Neu5Ac(a2-3)Gal(b1-3)GalNAc(b1-3)Gal(a1-4)Gal(b1-4)Glc
Summary of the method: as §1

[31] = molecular target: Neu5Ac(a2-3)Gal(b1-3)GlcNAc(b1-2)Man(a1-3)[Neu5Ac(a2-3)Gal(b1-3)GlcNAc(b1-2)Man(a1-6)]Man(b1-4)GlcNAc(b1-4)GlcNAc
Summary of the method: as §1

[32] = molecular target: Neu5Ac(a2-3)Gal(b1-3)GlcNAc(b1-3)GalNAc
Summary of the method: as §1

[33] = molecular target: Neu5Ac(a2-3)Gal(b1-4)GlcNAc(b1-2)Man
Summary of the method: as §1

[34] = molecular target: Neu5Ac(a2-3)Gal(b1-4)GlcNAc(b1-2)[Neu5Ac(a2-3)Gal(b1-4)GlcNAc(b1-4)]Man(a1-3)[GlcNAc(b1-4)][Neu5Ac(a2-3)Gal(b1-4)GlcNAc(b1-4)Man(a1-6)]Man(b1-4)GlcNAc(b1-4)GlcNAc
Summary of the method: as §1

[35] = molecular target: Neu5Ac(a2-3)Gal(b1-4)GlcNAc(b1-3)Gal(b1-4)GlcNAc(b1-3)[Neu5Ac(a2-3)Gal(b1-4)GlcNAc(b1-3)Gal(b1-4)GlcNAc(b1-6)]GalNAc
Summary of the method: as §1

[36] = molecular target: Neu5Ac(a2-3)Gal(b1-4)[Fuc(a1-3)]GlcNAc(b1-3)GalNAc
Summary of the method: as §1

[37] = molecular target: Neu5Ac(a2-3)Gal6S(b1-4)GlcNAc
Summary of the method: as §1

[38] = molecular target: Neu5Ac(a2-6)Gal(b1-4)GlcNAc(b1-2)Man(a1-3)Man(b1-4)GlcNAc(b1-4)GlcNAc
Summary of the method: as §1

[39] = molecular target: Neu5Ac(a2-6)Gal(b1-4)GlcNAc(b1-3)Gal(b1-3)GlcNAc
Summary of the method: as §1

[40] = molecular target: Neu5Ac(a2-6)GlcNAc(b1-4)GlcNAc(b1-4)GlcNAc
Summary of the method: as §1

[41] = molecular target: Neu5Gc(a2-3)Gal(b1-4)GlcNAc
Summary of the method: as §1

B1: PfulAvr4 2 (Pseudocercospora fuligena) (protein)
chain: HHHHHHDYKDDDDKAKPIKPFACPPKDFTTTKCQGPVDCLYANPLSCLGYIQCVCDDDACSTATPYAKSCPTGLAWVEKLKRCDGIKKSACPKKMYEGS
Q: Which results are given for B1?
A: glycan array binding signal (z-score) [1]: 0.285; glycan array binding signal (z-score) [2]: 2.88; glycan array binding signal (z-score) [3]: 4.77; glycan array binding signal (z-score) [4]: -0.355; glycan array binding signal (z-score) [5]: -0.291; glycan array binding signal (z-score) [6]: -0.178; glycan array binding signal (z-score) [7]: 3.28; glycan array binding signal (z-score) [8]: 1.43; glycan array binding signal (z-score) [9]: -0.279; glycan array binding signal (z-score) [10]: 8.86; glycan array binding signal (z-score) [11]: -0.063; glycan array binding signal (z-score) [12]: 0.144; glycan array binding signal (z-score) [13]: -0.311; glycan array binding signal (z-score) [14]: -0.218; glycan array binding signal (z-score) [15]: -0.331; glycan array binding signal (z-score) [16]: -0.216; glycan array binding signal (z-score) [17]: 9.66; glycan array binding signal (z-score) [18]: -0.113; glycan array binding signal (z-score) [19]: 4.76; glycan array binding signal (z-score) [20]: -0.233; glycan array binding signal (z-score) [21]: 5.97; glycan array binding signal (z-score) [22]: -0.314; glycan array binding signal (z-score) [23]: -0.272; glycan array binding signal (z-score) [24]: -0.276; glycan array binding signal (z-score) [25]: -0.432; glycan array binding signal (z-score) [26]: 4.99; glycan array binding signal (z-score) [27]: -0.273; glycan array binding signal (z-score) [28]: -0.359; glycan array binding signal (z-score) [29]: -0.292; glycan array binding signal (z-score) [30]: -0.326; glycan array binding signal (z-score) [31]: 7.16; glycan array binding signal (z-score) [32]: -0.01; glycan array binding signal (z-score) [33]: 5.08; glycan array binding signal (z-score) [34]: -0.253; glycan array binding signal (z-score) [35]: -0.158; glycan array binding signal (z-score) [36]: 0.545; glycan array binding signal (z-score) [37]: -0.482; glycan array binding signal (z-score) [38]: -0.224; glycan array binding signal (z-score) [39]: -0.344; glycan array binding signal (z-score) [40]: 3.75; glycan array binding signal (z-score) [41]: -0.214
